Activity calls are given as the source filed them. How the source made its calls: active means hit-call score of the fitted dose curve at least 0.9, where 1 is the maximum; inactive means score below 0.9.
Key:
Conditions in all cases: mRNA level, 48 h; actives raise or lower the signal
MYC, MYC (gene 4609) = assay: LTEA_HepaRG_MYC: Life Technologies and Expression Analysis (LTEA) Assay for MYC using HepaRG (AID 2283518)
How it was run: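 Differentiated human HepaRG cells, plated 48 h then switched to serum-free induction medium, were exposed in duplicate for 48 h to 8-point half-log series up to 100 uM in 0.5% DMSO. MYC mRNA measured by qRT-PCR, normalized to ACTB/GAPDH/POLR2A.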

[1] = read-out: matrix metalloproteinase-3 (MMP3), MMP3 (gene 4314); assay: LTEA_HepaRG_MMP3: Life Technologies and Expression Analysis (LTEA) Assay for matrix metalloproteinase-3 (MMP3) using HepaRG (AID 2283519)
How it was run: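 HepaRG, human; 48 h dosing, 8 conc. (max 100 uM, half-log), duplicate, 0.5% DMSO. Readout: MMP3 transcript by Fluidigm TaqMan qRT-PCR, ACTB/GAPDH/POLR2A-normalised. Gain or loss fitted vs DMSO.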

[2] = read-out: Paternally Expressed 10 (PEG10), PEG10 (gene 23089); assay: LTEA_HepaRG_PEG10: Life Technologies and Expression Analysis (LTEA) Assay for Paternally Expressed 10 (PEG10) using HepaRG (AID 2283520);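 on AC50: PEG10 transcript by qRT-PCR normalised to ACTB GAPDH and POLR2A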
How it was run: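 Chemicals tested on HepaRG cells for 48 h, highest concentration 100 uM. PEG10 expression assessed by qRT-PCR relative to DMSO control.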

[3] = read-out: Protein phosphatase 2A (PPP2R4), PTPA (gene 5524); assay: LTEA_HepaRG_PPP2R4: Life Technologies and Expression Analysis (LTEA) Assay for Protein phosphatase 2A (PPP2R4) using HepaRG (AID 2283522)
How it was run: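 Gene-expression endpoint in HepaRG hepatic cells: 48 h treatment across eight half-log concentrations up to 100 uM in 0.5% DMSO. PPP2R4 mRNA by qRT-PCR, normalized to three endogenous control genes.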

[4] = read-out: Phosphatase and tensin (PTEN), PTEN (gene 5728); assay: LTEA_HepaRG_PTEN: Life Technologies and Expression Analysis (LTEA) Assay for Phosphatase and tensin (PTEN) using HepaRG (AID 2283523)
How it was run: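 Read-out is PTEN transcript level by multiplexed TaqMan qRT-PCR after 48 h chemical treatment of human HepaRG cultures in serum-free induction medium. Concentrations spanned 100 uM downward in half-log steps, 0.5% DMSO throughout; activity fitted in both directions against vehicle.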

[5] = read-out: solute carrier (SLC22A1), SLC22A1 (gene 6580); assay: LTEA_HepaRG_SLC22A1: Life Technologies and Expression Analysis (LTEA) Assay for solute carrier (SLC22A1) using HepaRG (AID 2283524)
How it was run: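 HepaRG (human liver line), 48 h dosing in serum-free induction medium; 8 conc., half-log down from 100 uM, 0.5% DMSO vehicle, duplicates. Endpoint: SLC22A1 mRNA, qRT-PCR, housekeeping-normalized; gain/loss fit vs DMSO.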

[6] = read-out: Pyruvate Dehydrogenase Kinase 4 (PDK4), PDK4 (gene 5166); assay: LTEA_HepaRG_PDK4: Life Technologies and Expression Analysis (LTEA) Assay for Pyruvate Dehydrogenase Kinase 4 (PDK4) using HepaRG (AID 2283525)
How it was run: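 In this multiplexed human HepaRG expression assay, cells are treated 48 h with test chemicals across an eight-point range starting at 100 uM. PDK4 mRNA changes, normalized to ACTB/GAPDH/POLR2A, are fitted in both directions relative to vehicle.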

[7] = read-out: NAD(P)H dehydrogenase [quinone] 1 (NQO1), NQO1 (gene 1728); assay: LTEA_HepaRG_NQO1: Life Technologies and Expression Analysis (LTEA) Assay for NAD(P)H dehydrogenase [quinone] 1 (NQO1) using HepaRG (AID 2283526)
How it was run: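 Human HepaRG hepatic cells received chemicals for 48 h in serum-free induction medium with 0.5% DMSO, up to 100 uM. Expression was assessed by TaqMan qRT-PCR against housekeeping controls and fitted bidirectionally against DMSO.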

[8] = read-out: Nuclear factor erythroid 2-related factor 2 (Homo sapiens) (UniProt Q16236); assay: LTEA_HepaRG_NFE2L2: Life Technologies and Expression Analysis (LTEA) Assay for Nuclear factor erythroid 2-related factor 2 (NFE2L2) Transcription Factor using HepaRG (AID 2283527)
How it was run: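 Transcript level of NFE2L2 is the read-out, measured by microfluidic TaqMan qRT-PCR and normalized to three housekeeping genes. Human HepaRG cultures received test chemical for 48 h at up to 100 uM in half-log steps. Gain or loss of signal is fitted relative to 0.5% DMSO.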

[9] = read-out: Signal transducer and activator of transcription 3 (Homo sapiens) (UniProt P40763); assay: LTEA_HepaRG_STAT3: Life Technologies and Expression Analysis (LTEA) Assay for Signal transducer and activator of transcription (STAT3) using HepaRG (AID 2283529)
How it was run: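 Read-out is STAT3 mRNA level by qRT-PCR, normalized to three housekeeping genes, in human HepaRG liver cells treated for 48 h. Concentrations ran from 100 uM downward in half-log steps; curves were fitted for gain or loss relative to 0.5% DMSO.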

[10] = read-out: solute carrier (SLCO1B1), SLCO1B1 (gene 10599); assay: LTEA_HepaRG_SLCO1B1: Life Technologies and Expression Analysis (LTEA) Assay for solute carrier (SLCO1B1) using HepaRG (AID 2283530)
How it was run: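 Differentiated human HepaRG cells, plated 48 h, switched to serum-free induction medium and exposed in duplicate for 48 h to 8 half-log concentrations (top 100 uM) in 0.5% DMSO. SLCO1B1 mRNA by TaqMan qRT-PCR, normalized to ACTB/GAPDH/POLR2A.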

[11] = read-out: sulfotransferase 2A1 (SULT2A1), SULT2A1 (gene 6822); assay: LTEA_HepaRG_SULT2A1: Life Technologies and Expression Analysis (LTEA) Assay for sulfotransferase 2A1 (SULT2A1) using HepaRG (AID 2283531)
How it was run: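 Differentiated human HepaRG cells in serum-free induction medium were exposed for 48 h to eight half-log concentrations (top 100 uM, 0.5% DMSO). SULT2A1 mRNA was measured by qRT-PCR, normalized to ACTB, GAPDH and POLR2A, and fitted bidirectionally against DMSO.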

[12] = read-out: Transforming Growth Factor (TGFA), TGFA (gene 7039); assay: LTEA_HepaRG_TGFA: Life Technologies and Expression Analysis (LTEA) Assay for Transforming Growth Factor (TGFA) using HepaRG (AID 2283532)
How it was run: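 HepaRG (human liver line), 48 h exposure, 8 conc. half-log down from 100 uM, 0.5% DMSO vehicle, duplicates; serum-free induction medium. TGFA mRNA by TaqMan qRT-PCR, ACTB/GAPDH/POLR2A normalization; gain/loss fit vs DMSO.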

[13] = read-out: Transforming Growth Factor (TGFB1), TGFB1 (gene 7040); assay: LTEA_HepaRG_TGFB1: Life Technologies and Expression Analysis (LTEA) Assay for Transforming Growth Factor (TGFB1) Transporter using HepaRG (AID 2283533)
How it was run: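 Differentiated human HepaRG cells in serum-free induction medium were exposed in duplicate for 48 h to eight concentrations (top 100 uM, half-log steps, 0.5% DMSO). TGFB1 mRNA was quantified by qRT-PCR, normalized to ACTB, GAPDH, POLR2A, and fitted bidirectionally against DMSO.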

[14] = read-out: Tumor necrosis factor receptor 1 (TNFRSF1A), TNFRSF1A (gene 7132); assay: LTEA_HepaRG_TNFRSF1A: Life Technologies and Expression Analysis (LTEA) Assay for Tumor necrosis factor receptor 1 (TNFRSF1A) using HepaRG (AID 2283535)
How it was run: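 Differentiated human HepaRG cells were exposed in duplicate for 48 h in serum-free induction medium to eight concentrations (top 100 uM, half-log steps, 0.5% DMSO). TNFRSF1A mRNA was quantified by qRT-PCR, normalized to ACTB, GAPDH and POLR2A, then fitted bidirectionally against DMSO.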

[15] = read-out: Thyroid Hormone Responsive (THRSP), THRSP (gene 7069); assay: LTEA_HepaRG_THRSP: Life Technologies and Expression Analysis (LTEA) Assay for Thyroid Hormone Responsive (THRSP) using HepaRG (AID 2283536)
How it was run: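 mRNA induction or loss relative to 0.5% DMSO vehicle was fitted bidirectionally across an eight-point curve whose highest exposure was 100 uM. Human HepaRG liver cells received chemicals in duplicate over 48 h before RNA extraction.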

[16] = read-out: Cellular tumor antigen p53 (Homo sapiens) (UniProt P04637); assay: LTEA_HepaRG_TP53: Life Technologies and Expression Analysis (LTEA) Assay for Tumor Protein P53 (TP53) using HepaRG (AID 2283537)
How it was run: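 Differentiated HepaRG cells in serum-free induction medium exposed 48 h in duplicate to 8 half-log concentrations, top 100 uM, 0.5% DMSO. TP53 mRNA by TaqMan qRT-PCR (Fluidigm), normalized to ACTB, GAPDH, POLR2A; fitted bidirectionally versus DMSO.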

[17] = read-out: Nuclear factor NF-kappa-B p105 subunit (Homo sapiens) (UniProt P19838); assay: LTEA_HepaRG_NFKB1: Life Technologies and Expression Analysis (LTEA) Assay for Nuclear Factor Kappa B Subunit 1 (NFKB1) using HepaRG (AID 2283521)
How it was run: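 Differentiated human HepaRG cells in serum-free induction medium with 0.5% DMSO were exposed for 48 h to eight half-log concentrations, top 100 uM, in duplicate. NFKB1 mRNA measured by Fluidigm TaqMan qRT-PCR, normalised to ACTB, GAPDH and POLR2A; bidirectional fit versus DMSO.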

[18] = read-out: succinate dehydrogenase complex iron sulfur subunit B (SDHB), SDHB (gene 6390); assay: LTEA_HepaRG_SDHB: Life Technologies and Expression Analysis (LTEA) Assay for succinate dehydrogenase complex iron sulfur subunit B (SDHB) using HepaRG (AID 2283528)
How it was run: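 HepaRG cells (~100,000/well, plated 48 h) exposed in duplicate for 48 h in serum-free induction medium to 8-point half-log series from 100 uM in 0.5% DMSO; mRNA by qRT-PCR normalised to ACTB, GAPDH, POLR2A; bidirectional fit versus DMSO.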

TIMP1, TIMP1 (gene 7076) = assay: LTEA_HepaRG_TIMP1: Life Technologies and Expression Analysis (LTEA) Assay for TIMP1 using HepaRG (AID 2283534)
How it was run: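 Differentiated human HepaRG cells in serum-free induction medium were exposed 48 h to chemicals (8 half-log concentrations, top 100 uM, 0.5% DMSO). TIMP1 mRNA was quantified by TaqMan qRT-PCR, normalized to ACTB/GAPDH/POLR2A; bidirectional fit versus DMSO.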

Measured: AC50

Nuclear factor erythroid 2-related factor 2 (Homo sapiens), sequence (Q16236 whole entry, looked up): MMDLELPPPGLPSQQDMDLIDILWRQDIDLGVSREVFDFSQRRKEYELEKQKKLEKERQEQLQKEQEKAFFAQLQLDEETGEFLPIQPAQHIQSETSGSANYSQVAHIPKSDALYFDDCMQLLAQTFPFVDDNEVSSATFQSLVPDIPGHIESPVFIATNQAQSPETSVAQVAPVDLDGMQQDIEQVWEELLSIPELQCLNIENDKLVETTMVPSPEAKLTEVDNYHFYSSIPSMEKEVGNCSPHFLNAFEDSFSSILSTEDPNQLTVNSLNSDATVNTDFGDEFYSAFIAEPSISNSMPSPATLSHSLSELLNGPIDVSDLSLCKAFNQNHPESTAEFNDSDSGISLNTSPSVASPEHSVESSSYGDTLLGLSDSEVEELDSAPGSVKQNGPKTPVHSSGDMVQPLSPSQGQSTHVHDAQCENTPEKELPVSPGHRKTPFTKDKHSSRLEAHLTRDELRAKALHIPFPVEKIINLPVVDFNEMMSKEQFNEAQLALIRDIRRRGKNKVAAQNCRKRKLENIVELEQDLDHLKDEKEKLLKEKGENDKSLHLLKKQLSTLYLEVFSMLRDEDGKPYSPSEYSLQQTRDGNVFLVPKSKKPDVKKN
Cellular tumor antigen p53 (Homo sapiens), sequence (P04637 whole entry, looked up): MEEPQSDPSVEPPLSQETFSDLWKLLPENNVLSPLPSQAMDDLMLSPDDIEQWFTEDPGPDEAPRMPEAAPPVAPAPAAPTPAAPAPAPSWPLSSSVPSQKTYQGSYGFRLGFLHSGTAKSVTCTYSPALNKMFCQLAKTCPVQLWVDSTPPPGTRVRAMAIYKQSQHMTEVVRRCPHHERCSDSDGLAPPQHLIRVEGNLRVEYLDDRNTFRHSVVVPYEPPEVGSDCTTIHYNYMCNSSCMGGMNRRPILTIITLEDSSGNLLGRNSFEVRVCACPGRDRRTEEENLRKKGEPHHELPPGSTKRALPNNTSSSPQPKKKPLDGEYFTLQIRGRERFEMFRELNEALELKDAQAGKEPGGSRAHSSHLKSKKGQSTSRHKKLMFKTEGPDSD
Signal transducer and activator of transcription 3 (Homo sapiens), sequence (P40763 whole entry, looked up): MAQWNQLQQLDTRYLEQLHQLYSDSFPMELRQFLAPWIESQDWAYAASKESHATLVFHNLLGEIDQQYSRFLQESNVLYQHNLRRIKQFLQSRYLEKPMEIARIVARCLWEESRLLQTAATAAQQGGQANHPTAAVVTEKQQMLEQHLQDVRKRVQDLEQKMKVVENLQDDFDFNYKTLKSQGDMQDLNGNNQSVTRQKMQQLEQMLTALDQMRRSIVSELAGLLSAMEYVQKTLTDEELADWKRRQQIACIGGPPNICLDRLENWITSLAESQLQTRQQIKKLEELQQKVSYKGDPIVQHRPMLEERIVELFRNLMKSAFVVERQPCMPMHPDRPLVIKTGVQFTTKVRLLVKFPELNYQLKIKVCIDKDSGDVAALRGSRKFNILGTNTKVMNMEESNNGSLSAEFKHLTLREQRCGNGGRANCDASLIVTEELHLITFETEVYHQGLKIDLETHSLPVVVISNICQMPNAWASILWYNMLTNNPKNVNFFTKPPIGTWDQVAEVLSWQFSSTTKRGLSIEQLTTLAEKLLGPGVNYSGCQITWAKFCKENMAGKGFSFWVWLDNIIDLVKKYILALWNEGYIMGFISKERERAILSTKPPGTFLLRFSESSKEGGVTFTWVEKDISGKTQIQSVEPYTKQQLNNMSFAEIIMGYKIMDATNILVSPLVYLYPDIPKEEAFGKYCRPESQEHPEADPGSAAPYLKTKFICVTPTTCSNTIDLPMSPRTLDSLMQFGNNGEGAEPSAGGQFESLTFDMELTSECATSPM
Nuclear factor NF-kappa-B p105 subunit (Homo sapiens), sequence (P19838 whole entry, looked up): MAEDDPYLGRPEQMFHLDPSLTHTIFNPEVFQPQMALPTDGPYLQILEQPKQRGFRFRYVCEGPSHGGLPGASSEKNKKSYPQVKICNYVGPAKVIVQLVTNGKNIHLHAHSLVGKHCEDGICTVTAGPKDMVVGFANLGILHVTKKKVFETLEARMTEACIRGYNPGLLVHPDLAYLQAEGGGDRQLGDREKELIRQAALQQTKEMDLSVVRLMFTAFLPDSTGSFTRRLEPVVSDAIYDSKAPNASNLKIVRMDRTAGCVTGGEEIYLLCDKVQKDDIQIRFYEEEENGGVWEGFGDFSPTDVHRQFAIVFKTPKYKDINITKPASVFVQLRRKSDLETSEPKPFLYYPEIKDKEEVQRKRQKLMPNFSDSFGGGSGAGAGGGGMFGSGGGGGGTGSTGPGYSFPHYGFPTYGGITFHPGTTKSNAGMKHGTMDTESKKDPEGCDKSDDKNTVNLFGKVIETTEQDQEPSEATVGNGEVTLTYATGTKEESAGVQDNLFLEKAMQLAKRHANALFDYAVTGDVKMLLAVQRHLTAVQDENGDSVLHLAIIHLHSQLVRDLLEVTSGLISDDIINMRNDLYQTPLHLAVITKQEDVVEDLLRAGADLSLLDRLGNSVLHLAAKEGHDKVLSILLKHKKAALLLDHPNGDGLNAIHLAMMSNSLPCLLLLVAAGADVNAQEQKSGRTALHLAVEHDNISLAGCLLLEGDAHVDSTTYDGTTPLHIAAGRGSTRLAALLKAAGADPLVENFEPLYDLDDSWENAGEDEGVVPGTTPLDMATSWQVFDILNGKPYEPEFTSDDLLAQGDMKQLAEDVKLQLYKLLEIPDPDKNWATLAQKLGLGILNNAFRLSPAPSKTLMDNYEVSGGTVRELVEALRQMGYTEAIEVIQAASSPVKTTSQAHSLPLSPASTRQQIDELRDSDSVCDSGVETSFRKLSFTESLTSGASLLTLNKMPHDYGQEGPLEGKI

COC(=O)CCCCC(=O)OC
inactive: MYC, MYC (gene 4609) | [1] | [2] | [3] | [4] | [5] | [6] | [7] | [8] | [9] | [10] | [11] | [12] | [13] | [14] | [15] | [16]

CCCCC(CC)COC(=O)CCCCC(=O)OCC(CC)CCCC (stereo not drawn)
inactive: MYC, MYC (gene 4609) | [1] | [2] | [17] | [3] | [4] | [5] | [6] | [7] | [8] | [18] | [10] | [11] | [12] | [14] | [15] | [16]

CCCCCCC(=O)O
inactive: MYC, MYC (gene 4609) | [1] | [2] | [3] | [4] | [5] | [6] | [7] | [8] | [18] | [10] | [11] | [12] | [14] | [15] | [16]

NC(=O)N1C(=O)C(C(=O)c2cc(Cl)cs2)c2cc(F)c(Cl)cc21 (stereo not drawn)
active: MYC, MYC (gene 4609) 27 µM | [1] 50 µM | [2] 20.8 µM | [3] 13.9 µM | [4] 50 µM | [5] 16.1 µM | [6] 27.8 µM | [7] 13.3 µM | [8] 31.8 µM | [18] 26.2 µM | [10] 19.3 µM | [11] 34.2 µM | [12] 89.3 µM | [14] 40.2 µM | [15] 17.7 µM | [16] 94.4 µM

CC(C)(C)c1cc(C(C)(C)C)c(O)c(C(C)(C)C)c1
active: [6] 23.5 µM | [15] 17.9 µM
inactive: MYC, MYC (gene 4609) | [1] | [2] | [3] | [4] | [5] | [7] | [8] | [18] | [10] | [11] | [12] | [13] | [14] | [16]

c1ccc2cc3c(ccc4ccccc43)cc2c1
inactive: [1] | [3] | [4] | [7] | [8] | [18] | [12] | [14] | [16]
active: MYC, MYC (gene 4609) 13.4 µM | [2] 12.1 µM | [5] 18.6 µM | [6] 22.9 µM | [9] 8.31 µM | [10] 8.09 µM | [11] 13.3 µM | TIMP1, TIMP1 (gene 7076) 10.2 µM | [15] 5.27 µM

N#C[C@@H]1CC(F)(F)CN1C(=O)CNC1CC2CCC(C1)N2c1ncccn1 (stereo partly drawn)
active: [17] 1.8 µM
inactive: MYC, MYC (gene 4609) | [1] | [2] | [3] | [4] | [5] | [6] | [7] | [8] | [18] | [10] | [11] | [12] | [14] | [15] | [16]

— PubChem BioAssay (EPA / NIEHS)
